Measurements: PubChem BioAssay (EPA / NIEHS)
Where “and” joins values, the source holds several entries; their conditions need not be identical. Identical values can stand only once. Records with an inconclusive call do not appear. A structure can be active in one record and inactive in another. Calls of active or inactive are those of the source. The calls were made as follows, unless noted: active = hit-call score of the fitted dose curve at least 0.9, where 1 is the maximum; inactive = score below 0.9.

What was measured:
[1] = ATG_NFI_CIS: Attagene CIS-FACTORIAL HepG2 Assay for human Nuclear Factor I (NFI) (AID 2282989); conditions: HepG2 cis-regulatory reporter, NFI response element transcription; actives raise or lower the signal
Outline: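 After transient transfection of HepG2 with cis-promoter reporter constructs and 24 h dosing, RNA is reverse-transcribed, amplified, 6-FAM end-labelled and HpaI-digested before capillary analysis. Bidirectional curve fitting against DMSO.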

[2] = biological target: Myc proto-oncogene protein (Homo sapiens) (UniProt P01106); experiment: ATG_Myc_CIS: Attagene CIS-FACTORIAL HepG2 Assay for human Myelocytomatosis (Myc) Proto-Oncogene Transcription Factor (AID 2282990); conditions: HepG2, Attagene cis-reporter transcription factor activity; actives raise or lower the signal
Outline: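 Cells of the HepG2 human liver line bear multiple cis-driven reporter transcription units. Reporter mRNA after 24 h exposure is reverse-transcribed, amplified, labelled and resolved by capillary electrophoresis, with gain- or loss-of-signal fitting relative to DMSO.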

[3] = ATG_NF_kB_CIS: Attagene CIS-FACTORIAL HepG2 Assay for human Nuclear Factor Kappa B (NF-kB) (AID 2282991); conditions: HepG2 Attagene cis-factorial NF-kB reporter mRNA; actives raise or lower the signal
Outline: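 Endpoint from a 52-component multiplexed HepG2 reporter panel: cis-regulated transcription units transiently transfected, 24 h dosing, reporter mRNA quantified by RT-PCR and capillary electrophoresis, scored as increase or decrease against DMSO.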

[4] = ATG_NRF2_ARE_CIS: Attagene CIS-FACTORIAL HepG2 Assay for human Nuclear Factor Erythroid 2 Related Factor 2 (NFR2) response to Antioxidant Response Elements (ARE) (AID 2282992); conditions: HepG2 Attagene ARE/NRF2 reporter, transcription factor activity; actives raise or lower the signal
Outline: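 Multiplexed reporter mRNA profiling in HepG2 after a 24 h chemical exposure. Curves fitted in both directions relative to DMSO negative control.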

[5] = ATG_Oct_MLP_CIS: Attagene CIS-FACTORIAL HepG2 Assay for human Octamer-Binding Transcription Factor (Oct) (AID 2282993); conditions: HepG2 Attagene cis-factorial Oct reporter, mRNA; actives raise or lower the signal
Outline: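 Cells of the HepG2 line express promoter-controlled reporter sequences whose mRNA levels, after 24 h treatment, are measured by RT-PCR and capillary electrophoresis. Increases and decreases are scored relative to DMSO.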

[6] = biological target: Cellular tumor antigen p53 (Homo sapiens) (UniProt P04637); experiment: ATG_p53_CIS: Attagene CIS-FACTORIAL HepG2 Assay for human p53 Transcription Factor (AID 2282994); conditions: HepG2 p53 cis-element reporter, Attagene mRNA; actives raise or lower the signal
Outline: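 Multiplexed reporter mRNA assay in human HepG2 liver cells; cis-regulated units report endogenous factor activity. Values come from bidirectional curve fitting against DMSO negative control after 24 h treatment.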

[7] = biological target: human Peroxisome Proliferator-activated Receptor alpha (PPARa), PPARA (gene 5465) (UniProt Q07869); experiment: ATG_PPARa_TRANS: Attagene TRANS-FACTORIAL HepG2 Assay for human Peroxisome Proliferator-activated Receptor alpha (PPARa) (AID 2283001; active = hit-call score of the fitted dose curve at least 0.9, where 1 is the maximum)
Outline: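 Read-out is fluorescence of reporter cDNA fragments resolved by capillary electrophoresis after RT-PCR. Human HepG2 liver cells carried transfected PPARa-Gal4 chimera and GAL4-UAS reporter units, treated 24 h; activity scored as increase over DMSO.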

[8] = biological target: human Peroxisome Proliferator-activated Receptor delta (PPARd), PPARD (gene 5467) (UniProt Q03181); experiment: ATG_PPARd_TRANS: Attagene TRANS-FACTORIAL HepG2 Assay for human Peroxisome Proliferator-activated Receptor delta (PPARd) (AID 2283002; active = hit-call score of the fitted dose curve at least 0.9, where 1 is the maximum)
Outline: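 Cell-based TRANS reporter: HepG2, transient MRTU transfection, 24 h exposure. Readout = reporter mRNA (RT-PCR/CE, 6-FAM). Gain-of-signal fit vs DMSO control.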

[9] = biological target: human Retinoic Acid Receptor beta (RARb), RARB (gene 5915) (UniProt P10826); experiment: ATG_RARb_TRANS: Attagene TRANS-FACTORIAL HepG2 Assay for human Retinoic Acid Receptor beta (AID 2283004; active = hit-call score of the fitted dose curve at least 0.9, where 1 is the maximum)
Outline: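 Induction of reporter mRNA from a chimeric RARb-Gal4 construct was measured by RT-PCR, FAM labelling, HpaI digestion and capillary electrophoresis. Measurements followed 24 h compound treatment of transiently transfected human HepG2 liver cells, with DMSO as baseline.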

[10] = biological target: Retinoic acid receptor alpha (Homo sapiens) (UniProt P10276); experiment: ATG_RARa_TRANS: Attagene TRANS-FACTORIAL HepG2 Assay for human Retinoic Acid Receptor alpha (RARa) (AID 2283005; active = hit-call score of the fitted dose curve at least 0.9, where 1 is the maximum)
Outline: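 Reporter transcripts, measured by RT-PCR with fluorescent labeling and capillary electrophoresis after 24 h dosing, reflect activity of an exogenous human RARa–GAL4 fusion in transiently transfected HepG2. Fitted for increase relative to DMSO.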

[11] = biological target: Nuclear receptor subfamily 1 group I member 2 (Homo sapiens) (UniProt O75469); experiment: ATG_PXR_TRANS: Attagene TRANS-FACTORIAL HepG2 Assay for human Pregnane X Receptor (PXR) (AID 2283008; active = hit-call score of the fitted dose curve at least 0.9, where 1 is the maximum)
Outline: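 Measures mRNA induction of a GAL4-UAS-driven reporter in human HepG2 cells transiently expressing PXR fused to Gal4, following 24 h treatment. DMSO served as negative control and baseline.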

[12] = biological target: human Retinoic Acid Receptor gamma (RARg), RARG (gene 5916) (UniProt P13631); experiment: ATG_RARg_TRANS: Attagene TRANS-FACTORIAL HepG2 Assay for human Retinoic Acid Receptor gamma (RARg) (AID 2283009; active = hit-call score of the fitted dose curve at least 0.9, where 1 is the maximum)
Outline: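 Transient transfection of HepG2 with multi-reporter constructs, then 24 h chemical treatment. Total RNA isolated, reverse-transcribed, PCR-amplified, fluorescently labelled and resolved by capillary electrophoresis; activity scored as mRNA induction versus DMSO.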

[13] = biological target: human RAR-related Orphan Receptor beta (RORb), RORB (gene 6096) (UniProt Q92753); experiment: ATG_RORb_TRANS: Attagene TRANS-FACTORIAL HepG2 Assay for human RAR-related Orphan Receptor beta (RORb) (AID 2283010; active = hit-call score of the fitted dose curve at least 0.9, where 1 is the maximum)
Outline: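 Readout is reporter-gene mRNA induction, detected as fluorescence after RT-PCR and capillary electrophoresis, fitted for gain of signal against DMSO controls. Transiently transfected HepG2 liver cells carrying GAL4-UAS reporter constructs were treated for 24 hours.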

[14] = BSK_3C_TissueFactor: BioMAP Diversity Plus: 3C Assay for Tissue Factor Biomarker Activity (AID 2282997); conditions: BioMAP 3C HUVEC, tissue factor biomarker readout; actives raise or lower the signal
Outline: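 Dosing of human umbilical vein endothelial cells preceded a 24 h incubation. Tissue Factor was then read by ELISA, with increases and decreases both scored relative to DMSO controls.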

[15] = BSK_3C_uPAR: BioMAP Diversity Plus: 3C Assay for Urokinase-type plasminogen activator receptor (uPAR) Biomarker Activity (AID 2282998); conditions: BioMAP 3C HUVEC, uPAR biomarker ELISA; actives raise or lower the signal
Outline: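 Endothelial primary cells of human umbilical vein origin received test chemical; 24 h later uPAR was assayed by ELISA. Fitting was bidirectional, DMSO as negative control.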

[16] = BSK_3C_VCAM1: BioMAP Diversity Plus: 3C Assay for Vascular cell adhesion molecule 1 (VCAM1) Biomarker Activity (AID 2282999); conditions: BioMAP 3C HUVEC, VCAM1 ELISA, cytokine-stimulated; actives raise or lower the signal
Outline: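 Endothelial cells from human umbilical vein are treated with test chemical. At 24 h, VCAM-1 is measured by ELISA, and responses in either direction are fitted relative to DMSO.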

[17] = BSK_4H_Eotaxin3: BioMAP Diversity Plus: 4H Assay for Eotaxin 3 Biomarker Activity (AID 2283000); conditions: primary human endothelial cells (HUVEC); actives raise or lower the signal;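 as to outcome: CCL26 protein level quantified by ELISA in parallel with SRB cytotoxicity check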
Outline: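 Human umbilical vein endothelial cells (BSK_4H system) dosed with test chemical; Eotaxin-3 (CCL26) measured by ELISA 24 h after dosing. Bidirectional curve fitting relative to DMSO negative control as baseline.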

[18] = read-out: Intercellular Adhesion Molecule 1 (ICAM1), ICAM1 (gene 3383); experiment: BSK_3C_ICAM1: BioMAP Diversity Plus: 3C Assay for Intercellular Adhesion Molecule 1 (ICAM1) Biomarker Activity (AID 2283003); conditions: primary human endothelial cells (HUVEC); actives raise or lower the signal
Outline: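 ICAM-1 levels measured by ELISA after HUVEC cultures in the 3C system had been dosed for 24 h. Gain or loss of signal relative to DMSO was fitted in both directions.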

[19] = BSK_3C_Proliferation: Cell Proliferation Assessment in the BioMAP Diversity Plus: 3C Assay (AID 2283006); conditions: primary human endothelial cells (HUVEC);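 as to AC50: potency may reflect either rise or fall in cell number versus DMSO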
Outline: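 Read-out is total protein by SRB absorbance at 560 nm, taken as a proxy for relative cell number. Primary human umbilical vein endothelium cultured below confluence was dosed for 48 h, TCA-fixed and SRB-stained; curves were fitted bidirectionally versus DMSO.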

[20] = biological target: Peroxisome proliferator-activated receptor gamma (Homo sapiens) (UniProt P37231); experiment: ATG_PPARg_TRANS: Attagene TRANS-FACTORIAL HepG2 Assay for human Peroxisome Proliferator-activated Receptor-gamma (PPARg) (AID 2283007; active = hit-call score of the fitted dose curve at least 0.9, where 1 is the maximum)
Outline: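 Endpoint reflects upward reporter mRNA change versus DMSO controls. Setup: transiently transfected HepG2, GAL4-UAS reporters driven by chimeric NR-Gal4, 24 h incubation, RT-PCR with capillary electrophoresis read-out.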

Sequence of Nuclear receptor subfamily 1 group I member 2 (Homo sapiens) (O75469 whole entry, looked up, the tested form may be a part): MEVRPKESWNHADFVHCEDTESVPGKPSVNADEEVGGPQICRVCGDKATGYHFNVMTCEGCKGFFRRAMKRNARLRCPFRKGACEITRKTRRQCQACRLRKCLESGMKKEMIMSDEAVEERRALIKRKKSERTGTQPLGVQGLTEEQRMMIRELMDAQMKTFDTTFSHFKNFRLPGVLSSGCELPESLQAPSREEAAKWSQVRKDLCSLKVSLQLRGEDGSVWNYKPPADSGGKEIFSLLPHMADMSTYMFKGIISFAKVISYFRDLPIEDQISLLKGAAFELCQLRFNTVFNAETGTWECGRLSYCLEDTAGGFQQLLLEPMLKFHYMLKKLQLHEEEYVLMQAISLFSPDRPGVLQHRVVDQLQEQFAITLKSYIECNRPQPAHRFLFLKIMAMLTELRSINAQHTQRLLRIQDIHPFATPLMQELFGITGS
Sequence of Cellular tumor antigen p53 (Homo sapiens) (P04637 whole entry, looked up): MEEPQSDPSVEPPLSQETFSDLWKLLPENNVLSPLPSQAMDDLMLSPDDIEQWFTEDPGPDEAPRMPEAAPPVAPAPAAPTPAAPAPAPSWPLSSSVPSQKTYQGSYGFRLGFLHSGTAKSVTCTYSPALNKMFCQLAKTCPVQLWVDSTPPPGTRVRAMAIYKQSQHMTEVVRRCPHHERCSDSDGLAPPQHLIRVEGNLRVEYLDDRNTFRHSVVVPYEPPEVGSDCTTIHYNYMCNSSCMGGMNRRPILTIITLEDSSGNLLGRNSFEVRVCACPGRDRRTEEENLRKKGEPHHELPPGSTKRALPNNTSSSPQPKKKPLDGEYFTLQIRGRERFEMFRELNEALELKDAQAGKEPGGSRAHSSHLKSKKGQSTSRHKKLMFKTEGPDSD
Sequence of human Peroxisome Proliferator-activated Receptor alpha (PPARa), PPARA (gene 5465) (Q07869 whole entry, looked up, the tested form may be a part): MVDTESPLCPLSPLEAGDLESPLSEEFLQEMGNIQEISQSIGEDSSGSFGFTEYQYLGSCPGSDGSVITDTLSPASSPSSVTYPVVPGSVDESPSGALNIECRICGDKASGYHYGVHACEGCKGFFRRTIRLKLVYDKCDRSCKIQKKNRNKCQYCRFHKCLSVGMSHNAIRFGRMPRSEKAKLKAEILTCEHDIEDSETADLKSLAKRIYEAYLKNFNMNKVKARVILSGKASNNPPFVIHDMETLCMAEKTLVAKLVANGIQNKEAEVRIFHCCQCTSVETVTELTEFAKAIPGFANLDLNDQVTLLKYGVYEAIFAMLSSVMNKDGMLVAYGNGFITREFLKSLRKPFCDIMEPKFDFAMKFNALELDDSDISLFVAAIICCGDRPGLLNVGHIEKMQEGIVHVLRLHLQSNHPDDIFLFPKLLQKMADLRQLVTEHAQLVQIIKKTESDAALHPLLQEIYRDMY
Sequence of human Retinoic Acid Receptor gamma (RARg), RARG (gene 5916) (P13631 whole entry, looked up): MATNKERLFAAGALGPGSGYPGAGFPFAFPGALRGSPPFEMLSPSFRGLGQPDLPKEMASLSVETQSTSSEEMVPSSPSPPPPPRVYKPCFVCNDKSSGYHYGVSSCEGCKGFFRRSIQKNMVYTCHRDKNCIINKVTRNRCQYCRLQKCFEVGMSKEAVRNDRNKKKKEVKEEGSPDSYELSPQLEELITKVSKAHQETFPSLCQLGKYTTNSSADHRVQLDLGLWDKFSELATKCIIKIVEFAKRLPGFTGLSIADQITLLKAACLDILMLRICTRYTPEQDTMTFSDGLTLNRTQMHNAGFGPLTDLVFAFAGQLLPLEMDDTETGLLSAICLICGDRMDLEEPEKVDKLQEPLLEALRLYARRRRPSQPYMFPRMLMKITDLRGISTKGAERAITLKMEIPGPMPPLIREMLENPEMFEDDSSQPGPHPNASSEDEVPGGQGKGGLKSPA
Sequence of Myc proto-oncogene protein (Homo sapiens) (P01106 whole entry, looked up): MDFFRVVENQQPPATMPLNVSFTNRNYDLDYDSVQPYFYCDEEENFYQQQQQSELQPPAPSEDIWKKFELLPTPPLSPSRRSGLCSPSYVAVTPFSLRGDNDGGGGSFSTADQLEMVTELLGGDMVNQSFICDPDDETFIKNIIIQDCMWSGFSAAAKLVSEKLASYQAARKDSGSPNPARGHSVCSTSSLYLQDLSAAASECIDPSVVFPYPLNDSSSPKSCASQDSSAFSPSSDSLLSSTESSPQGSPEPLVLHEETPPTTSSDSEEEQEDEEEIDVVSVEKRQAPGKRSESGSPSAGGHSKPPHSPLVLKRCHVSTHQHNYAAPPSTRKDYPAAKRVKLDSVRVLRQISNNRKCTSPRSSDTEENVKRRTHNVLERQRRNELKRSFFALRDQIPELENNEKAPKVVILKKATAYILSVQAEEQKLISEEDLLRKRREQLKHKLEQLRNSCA
Sequence of human RAR-related Orphan Receptor beta (RORb), RORB (gene 6096) (Q92753 whole entry, looked up, the tested form may be a part): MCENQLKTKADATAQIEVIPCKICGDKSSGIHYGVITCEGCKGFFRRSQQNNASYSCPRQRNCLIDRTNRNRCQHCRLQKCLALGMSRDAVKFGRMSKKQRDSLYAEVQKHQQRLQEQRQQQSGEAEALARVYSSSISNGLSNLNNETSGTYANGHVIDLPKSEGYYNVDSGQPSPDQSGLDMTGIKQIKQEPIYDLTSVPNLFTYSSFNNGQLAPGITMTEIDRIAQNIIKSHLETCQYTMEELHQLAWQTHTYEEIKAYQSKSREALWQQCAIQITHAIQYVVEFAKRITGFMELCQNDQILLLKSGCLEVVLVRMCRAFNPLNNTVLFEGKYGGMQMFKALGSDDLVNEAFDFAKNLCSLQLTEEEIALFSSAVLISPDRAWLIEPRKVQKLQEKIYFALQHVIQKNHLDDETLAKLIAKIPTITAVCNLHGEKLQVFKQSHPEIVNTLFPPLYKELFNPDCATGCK
Sequence of Peroxisome proliferator-activated receptor gamma (Homo sapiens) (P37231 whole entry, looked up, the tested form may be a part): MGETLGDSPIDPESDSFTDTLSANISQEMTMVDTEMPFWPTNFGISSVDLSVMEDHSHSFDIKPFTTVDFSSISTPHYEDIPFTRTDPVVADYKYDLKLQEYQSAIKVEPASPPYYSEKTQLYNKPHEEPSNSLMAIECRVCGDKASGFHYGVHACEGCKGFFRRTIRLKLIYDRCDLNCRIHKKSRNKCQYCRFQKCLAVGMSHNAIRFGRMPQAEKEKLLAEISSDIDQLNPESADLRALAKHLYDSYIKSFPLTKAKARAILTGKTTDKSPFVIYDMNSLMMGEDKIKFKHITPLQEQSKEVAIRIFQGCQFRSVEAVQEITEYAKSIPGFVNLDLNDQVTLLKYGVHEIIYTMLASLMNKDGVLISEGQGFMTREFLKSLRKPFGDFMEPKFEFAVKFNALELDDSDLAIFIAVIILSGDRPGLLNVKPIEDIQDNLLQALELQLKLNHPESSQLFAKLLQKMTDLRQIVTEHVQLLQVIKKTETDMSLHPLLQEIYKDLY
Sequence of Retinoic acid receptor alpha (Homo sapiens) (P10276 whole entry, looked up, the tested form may be a part): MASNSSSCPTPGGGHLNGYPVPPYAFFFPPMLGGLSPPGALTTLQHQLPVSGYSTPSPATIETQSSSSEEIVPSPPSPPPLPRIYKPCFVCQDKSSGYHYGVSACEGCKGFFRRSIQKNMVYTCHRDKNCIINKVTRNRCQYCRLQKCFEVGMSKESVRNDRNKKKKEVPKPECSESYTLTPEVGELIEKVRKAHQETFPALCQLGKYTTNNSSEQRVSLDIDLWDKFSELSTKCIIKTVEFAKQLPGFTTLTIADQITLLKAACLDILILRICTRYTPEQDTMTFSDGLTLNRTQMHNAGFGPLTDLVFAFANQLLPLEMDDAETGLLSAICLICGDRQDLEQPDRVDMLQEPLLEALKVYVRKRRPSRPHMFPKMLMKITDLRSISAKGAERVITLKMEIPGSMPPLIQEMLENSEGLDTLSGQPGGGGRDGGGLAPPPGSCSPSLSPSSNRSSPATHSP
Sequence of human Peroxisome Proliferator-activated Receptor delta (PPARd), PPARD (gene 5467) (Q03181 whole entry, looked up): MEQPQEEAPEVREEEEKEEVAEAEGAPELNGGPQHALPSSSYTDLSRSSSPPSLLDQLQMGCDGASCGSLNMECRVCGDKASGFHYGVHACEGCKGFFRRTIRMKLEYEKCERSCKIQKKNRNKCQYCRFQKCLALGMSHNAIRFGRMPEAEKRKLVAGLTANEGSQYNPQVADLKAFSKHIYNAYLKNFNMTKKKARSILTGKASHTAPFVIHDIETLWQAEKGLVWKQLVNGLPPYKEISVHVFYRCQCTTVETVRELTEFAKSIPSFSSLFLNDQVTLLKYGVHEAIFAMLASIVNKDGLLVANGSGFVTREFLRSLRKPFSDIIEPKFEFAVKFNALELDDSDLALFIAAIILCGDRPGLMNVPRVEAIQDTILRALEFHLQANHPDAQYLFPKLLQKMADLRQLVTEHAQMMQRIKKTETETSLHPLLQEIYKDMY
Sequence of human Retinoic Acid Receptor beta (RARb), RARB (gene 5915) (P10826 whole entry, looked up, the tested form may be a part): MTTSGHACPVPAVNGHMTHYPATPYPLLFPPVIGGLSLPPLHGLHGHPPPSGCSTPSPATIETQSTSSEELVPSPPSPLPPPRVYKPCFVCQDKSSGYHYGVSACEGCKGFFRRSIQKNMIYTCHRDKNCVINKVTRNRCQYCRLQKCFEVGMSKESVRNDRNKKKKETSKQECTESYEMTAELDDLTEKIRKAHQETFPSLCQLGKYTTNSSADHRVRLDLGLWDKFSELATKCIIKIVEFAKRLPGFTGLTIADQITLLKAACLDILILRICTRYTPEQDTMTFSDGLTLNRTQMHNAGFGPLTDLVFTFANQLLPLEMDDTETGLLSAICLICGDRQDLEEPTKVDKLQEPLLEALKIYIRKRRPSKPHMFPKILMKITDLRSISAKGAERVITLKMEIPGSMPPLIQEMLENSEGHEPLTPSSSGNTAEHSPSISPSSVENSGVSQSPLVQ

CCCCN(C)C
outcome [1]: inactive
outcome [2]: inactive
outcome [3]: inactive
outcome [4]: inactive
outcome [5]: inactive
outcome [6]: inactive
outcome [7]: inactive
outcome [8]: inactive
outcome [9]: inactive
outcome [10]: inactive
outcome [11]: inactive
outcome [12]: inactive
outcome [13]: inactive

C=COC(=O)C(C)(C)CCCCCC
outcome [1]: inactive
outcome [2]: inactive
outcome [3]: inactive
AC50 [4]: 142 µM (active)
outcome [5]: inactive
outcome [6]: inactive
AC50 [14]: 29.9 µM (active)
AC50 [15]: 31.3 µM (active)
AC50 [16]: 34.4 µM (active)
AC50 [17]: 30.3 µM (active)
outcome [7]: inactive
outcome [8]: inactive
AC50 [18]: 30.7 µM (active)
AC50 [19]: 26.7 µM (active)
outcome [20]: inactive
AC50 [11]: 36.5 µM (active)

Brc1ccc(Oc2ccc(Br)cc2Br)cc1
outcome [1]: inactive
outcome [2]: inactive
outcome [3]: inactive
outcome [4]: inactive
outcome [5]: inactive
outcome [6]: inactive
outcome [7]: inactive

CCC(C)c1ccccc1O (centres undefined)
outcome [1]: inactive
outcome [2]: inactive
outcome [3]: inactive
AC50 [4]: 74.7 µM (active)
outcome [4]: inactive
outcome [5]: inactive
outcome [14]: inactive
outcome [15]: inactive
outcome [16]: inactive
outcome [17]: inactive
outcome [7]: inactive
outcome [18]: inactive
outcome [19]: inactive
AC50 [11]: 45.7 µM (active) and 24.8 µM (active)
outcome [13]: inactive

OCCN1CN(CCO)CN(CCO)C1
AC50 [1]: 144 µM (active)
outcome [2]: inactive
outcome [3]: inactive
AC50 [4]: 56.5 µM (active)
AC50 [5]: 160 µM (active)
outcome [6]: inactive
AC50 [14]: 20 µM (active)
AC50 [15]: 32.6 µM (active)
AC50 [16]: 32.8 µM (active)
AC50 [17]: 30.2 µM (active)
outcome [7]: inactive
outcome [8]: inactive
AC50 [18]: 29.4 µM (active)
outcome [9]: inactive
outcome [10]: inactive
AC50 [19]: 24.2 µM (active)
outcome [20]: inactive
outcome [12]: inactive
outcome [13]: inactive

CN(C)c1ccc(C(=C2C=CC(=[N+](C)C)C=C2)c2ccccc2)cc1
AC50 [1]: 5.55 µM (active)
outcome [1]: inactive
outcome [2]: inactive
AC50 [4]: 474 nM (active) and 475 nM (active)
AC50 [5]: 2.27 µM (active)
outcome [5]: inactive
AC50 [6]: 1.61 µM (active) and 2.64 µM (active)
AC50 [14]: 0.0152 µM (active)
AC50 [15]: 0.0141 µM (active)
AC50 [16]: 0.0273 µM (active)
AC50 [17]: 0.0082 µM (active)
outcome [8]: inactive
AC50 [18]: 0.337 µM (active)
AC50 [19]: 0.0248 µM (active)
AC50 [20]: 1.75 µM (active) and 1.45 µM (active)
AC50 [11]: 3.02 µM (active)

O=C(O)CCC(F)(F)C(F)(F)C(F)(F)C(F)(F)C(F)(F)C(F)(F)F
outcome [1]: inactive
outcome [2]: inactive
outcome [3]: inactive
AC50 [4]: 68.4 µM (active)
outcome [5]: inactive
outcome [6]: inactive
outcome [14]: inactive
outcome [15]: inactive
outcome [16]: inactive
outcome [17]: inactive
outcome [7]: inactive
outcome [8]: inactive
outcome [18]: inactive
outcome [19]: inactive
AC50 [20]: 73.4 µM (active)
outcome [11]: inactive
outcome [13]: inactive

O=C(OC(=O)C(F)(F)C(F)(F)F)C(F)(F)C(F)(F)F
outcome [1]: inactive
outcome [2]: inactive
outcome [3]: inactive
outcome [4]: inactive
outcome [5]: inactive
outcome [6]: inactive
outcome [7]: inactive
outcome [8]: inactive
outcome [10]: inactive
outcome [11]: inactive
outcome [12]: inactive
